The source made the active and inactive calls. Rule for the calls: active = hit-call score of the fitted dose curve at least 0.9, where 1 is the maximum; inactive = score below 0.9.
Assays:
Details in all cases: mRNA level, 48 h; actives raise or lower the signal
[1] = read-out: Cytochrome P450 7A1 (Homo sapiens) (UniProt P22680); test: LTEA_HepaRG_CYP7A1: Life Technologies and Expression Analysis (LTEA) Assay for Cytochrome P450 7A1 (CYP7A1) using HepaRG (AID 2283496)
Outline: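 HepaRG cells plated 48 h, then switched to serum-free induction medium and exposed in duplicate for 48 h to 8-point half-log series from 100 uM in 0.5% DMSO. CYP7A1 mRNA by qRT-PCR (TaqMan), normalized to ACTB/GAPDH/POLR2A; bidirectional fit versus DMSO.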

[2] = read-out: Glutathione S-Transferase (GSTA2), GSTA2 (gene 2939); test: LTEA_HepaRG_GSTA2: Life Technologies and Expression Analysis (LTEA) Assay for Glutathione S-Transferase (GSTA2) using HepaRG (AID 2283497)
Outline: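 Human HepaRG cells, plated 48 h, then exposed in serum-free induction medium for 48 h to eight half-log concentrations up to 100 uM in 0.5% DMSO, duplicate. GSTA2 mRNA by qRT-PCR, normalized to ACTB/GAPDH/POLR2A; bidirectional fit versus DMSO.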

[3] = read-out: Glutamate-cysteine ligase catalytic (GCLC), GCLC (gene 2729); test: LTEA_HepaRG_GCLC: Life Technologies and Expression Analysis (LTEA) Assay for Glutamate-cysteine ligase catalytic (GCLC) using HepaRG (AID 2283498)
Outline: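 Differentiated human HepaRG cells, plated 48 h then switched to serum-free induction medium, were exposed in duplicate for 48 h to 8 half-log concentrations topping at 100 uM in 0.5% DMSO. GCLC mRNA was quantified by qRT-PCR against ACTB, GAPDH and POLR2A.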

[4] = read-out: Glutamate-cysteine ligase regulatory (GCLM), GCLM (gene 2730); test: LTEA_HepaRG_GCLM: Life Technologies and Expression Analysis (LTEA) Assay for Glutamate-cysteine ligase regulatory (GCLM) using HepaRG (AID 2283500)
Outline: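 Differentiated HepaRG cells exposed 48 h in serum-free induction medium to eight half-log concentrations up to 100 uM (0.5% DMSO). GCLM mRNA by TaqMan qRT-PCR, normalized to ACTB, GAPDH and POLR2A; bidirectional fit versus DMSO.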

[5] = read-out: Glutathione S-transferase M3 (GSTM3), GSTM3 (gene 2947); test: LTEA_HepaRG_GSTM3: Life Technologies and Expression Analysis (LTEA) Assay for Glutathione S-transferase M3 (GSTM3) using HepaRG (AID 2283501)
Outline: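 GSTM3 transcript levels came from Fluidigm TaqMan qRT-PCR normalized to three housekeeping genes, fitted in both directions against DMSO. HepaRG cultures received chemicals for 48 h in serum-free induction medium (0.5% DMSO), 8 half-log concentrations up to 100 uM, duplicate.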

[6] = read-out: Heat shock 70 kDa protein 1 (HSPA1A), gene 3303; test: LTEA_HepaRG_HSPA1A: Life Technologies and Expression Analysis (LTEA) Assay for Heat shock 70 kDa protein 1 (HSPA1A) using HepaRG (AID 2283502)
Outline: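 Human HepaRG cells in serum-free induction medium were exposed in duplicate for 48 h to 8 half-log concentrations, highest 100 uM, in 0.5% DMSO. HSPA1A mRNA read by TaqMan qRT-PCR, normalized to ACTB, GAPDH, POLR2A, fitted bidirectionally against DMSO.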

[7] = read-out: Hypoxia-inducible factor 1-alpha (Homo sapiens) (UniProt Q16665); test: LTEA_HepaRG_HIF1A: Life Technologies and Expression Analysis (LTEA) Assay for Hypoxia-inducible factor 1 (HIF1A) Trancription factor using HepaRG (AID 2283503)
Outline: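 Differentiated HepaRG cells in serum-free induction medium exposed 48 h, in duplicate, to 8-point half-log series from 100 uM in 0.5% DMSO. HIF1A mRNA measured by TaqMan qRT-PCR, normalized to ACTB/GAPDH/POLR2A, fitted bidirectionally versus DMSO.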

[8] = read-out: 3-Hydroxy-3-Methylglutaryl-CoA Synthase 2 (HMGCS2), HMGCS2 (gene 3158); test: LTEA_HepaRG_HMGCS2: Life Technologies and Expression Analysis (LTEA) Assay for 3-Hydroxy-3-Methylglutaryl-CoA Synthase 2 (HMGCS2) using HepaRG (AID 2283504)
Outline: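 Readout is HMGCS2 transcript by qRT-PCR, housekeeping-normalised (ACTB/GAPDH/POLR2A) and fitted bidirectionally against 0.5% DMSO. Differentiated HepaRG cells received chemicals 48 h, duplicate wells, eight half-log concentrations topping at 100 uM.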

HGF (gene 3082) = test: LTEA_HepaRG_HGF: Life Technologies and Expression Analysis (LTEA) Assay for Hepatocyte Growth Facto (HGF) using HepaRG (AID 2283505)
Outline: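 HGF transcript was quantified by TaqMan qRT-PCR against three housekeeping genes after 48 h treatment of HepaRG cells. Exposure ran in duplicate over eight half-log steps topping at 100 uM in 0.5% DMSO vehicle.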

[9] = read-out: Insulin Like Growth Factor 1 (IGF1), IGF1 (gene 3479); test: LTEA_HepaRG_IGF1: Life Technologies and Expression Analysis (LTEA) Assay for Insulin Like Growth Factor 1 (IGF1) using HepaRG (AID 2283506)
Outline: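 Differentiated HepaRG cells in serum-free induction medium, exposed 48 h in duplicate to 8 half-log concentrations up to 100 uM in 0.5% DMSO. IGF1 mRNA by Fluidigm qRT-PCR, normalised to ACTB, GAPDH and POLR2A.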

[10] = read-out: Intercellular Adhesion Molecule 1 (ICAM1), ICAM1 (gene 3383); test: LTEA_HepaRG_ICAM1: Life Technologies and Expression Analysis (LTEA) Assay for Intercellular Adhesion Molecule 1 (ICAM1) using HepaRG (AID 2283507)
Outline: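 ICAM1 transcript levels measured by qRT-PCR, normalized to three housekeeping genes (ACTB, GAPDH, POLR2A), after 48 h chemical exposure of HepaRG cells. Duplicate eight-point half-log series from 100 uM in 0.5% DMSO; gain or loss fitted against vehicle.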

[11] = read-out: Insulin-like growth factor-binding protein 1 (IGFBP1), IGFBP1 (gene 3484); test: LTEA_HepaRG_IGFBP1: Life Technologies and Expression Analysis (LTEA) Assay for Insulin-like growth factor-binding protein 1 (IGFBP1) using HepaRG (AID 2283508)
Outline: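 Read-out is qRT-PCR transcript level normalized to three housekeeping genes, fitted in both directions against 0.5% DMSO. Differentiated HepaRG cells received eight half-log concentrations (top 100 uM) in duplicate for 48 h in serum-free induction medium.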

[12] = read-out: Interleukin 6 (IL6), IL6 (gene 3569); test: LTEA_HepaRG_IL6: Life Technologies and Expression Analysis (LTEA) Assay for Interleukin 6 (IL6) using HepaRG (AID 2283509)
Outline: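 Differentiated human HepaRG cells, plated 48 h then switched to serum-free induction medium, were exposed in duplicate for 48 h to eight half-log concentrations up to 100 uM in 0.5% DMSO. IL6 mRNA measured by qRT-PCR, normalized to ACTB/GAPDH/POLR2A.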

[13] = read-out: Interleukin 6 Receptor (IL6R), IL6R (gene 3570); test: LTEA_HepaRG_IL6R: Life Technologies and Expression Analysis (LTEA) Assay for Interleukin 6 Receptor (IL6R) using HepaRG (AID 2283510)
Outline: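 Differentiated HepaRG cells, plated 48 h, then exposed in duplicate for 48 h in serum-free induction medium to 8 half-log concentrations (top 100 uM, 0.5% DMSO). IL6R mRNA measured by TaqMan qRT-PCR, normalized to ACTB/GAPDH/POLR2A; bidirectional fit vs DMSO.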

[14] = read-out: Potassium channel subfamily K member 1 (KCNK1), KCNK1 (gene 3775); test: LTEA_HepaRG_KCNK1: Life Technologies and Expression Analysis (LTEA) Assay for Potassium channel subfamily K member 1 (KCNK1) using HepaRG (AID 2283511)
Outline: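 Differentiated human HepaRG cells in serum-free induction medium were exposed in duplicate for 48 h to 8 half-log concentrations up to 100 uM in 0.5% DMSO. KCNK1 mRNA was measured by TaqMan qRT-PCR, normalized to ACTB, GAPDH and POLR2A, and fitted bidirectionally versus DMSO.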

[15] = read-out: Keratin 19 (KRT19), KRT19 (gene 3880); test: LTEA_HepaRG_KRT19: Life Technologies and Expression Analysis (LTEA) Assay for Keratin 19 (KRT19) using HepaRG (AID 2283512)
Outline: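 KRT19 transcript measured by TaqMan qRT-PCR, referenced to three housekeeping genes, after HepaRG cells received test chemicals for 48 h. Eight half-log concentrations, top 100 uM, 0.5% DMSO vehicle; increases and decreases both fitted.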

[16] = read-out: JUN Transcription Factor, JUN (gene 3725); test: LTEA_HepaRG_JUN: Life Technologies and Expression Analysis (LTEA) Assay for JUN Transcription Factor using HepaRG (AID 2283513)
Outline: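 HepaRG cells, 48 h post-plating, exposed 48 h in serum-free induction medium to 8-point half-log series (top 100 uM, 0.5% DMSO), duplicate; mRNA by qRT-PCR (TaqMan, Fluidigm), normalized to ACTB/GAPDH/POLR2A; bidirectional fit vs DMSO.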

[17] = read-out: Lipase C (LIPC), LIPC (gene 3990); test: LTEA_HepaRG_LIPC: Life Technologies and Expression Analysis (LTEA) Assay for Lipase C (LIPC) using HepaRG (AID 2283514)
Outline: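 Differentiated human HepaRG cells in serum-free induction medium were exposed in duplicate for 48 h to eight concentrations (top 100 uM, half-log steps, 0.5% DMSO). LIPC mRNA was quantified by TaqMan qRT-PCR, normalized to ACTB, GAPDH and POLR2A, with bidirectional fitting versus DMSO.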

[18] = read-out: Lipoprotein lipase (LPL), LPL (gene 4023); test: LTEA_HepaRG_LPL: Life Technologies and Expression Analysis (LTEA) Assay for Lipoprotein lipase (LPL) using HepaRG (AID 2283515)
Outline: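 Differentiated human HepaRG cells in serum-free induction medium were exposed in duplicate for 48 h to eight half-log concentrations (top 100 uM) in 0.5% DMSO. LPL mRNA was quantified by TaqMan qRT-PCR, normalized to ACTB, GAPDH and POLR2A.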

Measured: AC50

Hypoxia-inducible factor 1-alpha (Homo sapiens), sequence (Q16665 whole entry, looked up): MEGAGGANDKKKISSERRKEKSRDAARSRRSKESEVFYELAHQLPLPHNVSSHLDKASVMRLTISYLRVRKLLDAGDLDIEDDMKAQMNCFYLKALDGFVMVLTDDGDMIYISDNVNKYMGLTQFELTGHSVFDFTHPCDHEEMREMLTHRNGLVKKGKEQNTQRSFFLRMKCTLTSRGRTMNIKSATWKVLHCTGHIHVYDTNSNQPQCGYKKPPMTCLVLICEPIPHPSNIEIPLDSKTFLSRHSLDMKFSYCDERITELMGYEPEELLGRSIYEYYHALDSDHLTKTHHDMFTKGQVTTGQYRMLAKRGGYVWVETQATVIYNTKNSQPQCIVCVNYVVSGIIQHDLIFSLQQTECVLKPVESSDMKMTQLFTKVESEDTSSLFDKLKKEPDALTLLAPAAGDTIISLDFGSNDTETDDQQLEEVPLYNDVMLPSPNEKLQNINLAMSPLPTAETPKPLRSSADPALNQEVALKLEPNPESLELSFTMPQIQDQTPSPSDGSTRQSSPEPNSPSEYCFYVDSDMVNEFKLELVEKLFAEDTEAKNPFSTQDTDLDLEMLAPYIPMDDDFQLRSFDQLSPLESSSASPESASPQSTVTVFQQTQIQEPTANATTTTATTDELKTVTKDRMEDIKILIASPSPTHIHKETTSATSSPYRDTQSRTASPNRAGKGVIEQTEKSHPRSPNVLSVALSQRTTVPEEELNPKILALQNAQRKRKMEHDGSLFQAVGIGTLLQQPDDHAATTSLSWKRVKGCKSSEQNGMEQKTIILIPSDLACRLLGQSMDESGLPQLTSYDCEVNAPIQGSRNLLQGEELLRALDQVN

CC(C)(C)c1ccc(CSc2cnn(C(C)(C)C)c(=O)c2Cl)cc1
inactive: [3] | [5] | [6] | [7] | HGF (gene 3082) | [13] | [14] | [16]
active: [1] 26.1 µM | [2] 8.51 µM | [4] 4.86 µM | [8] 2.38 µM | [9] 1.88 µM | [10] 2.69 µM | [11] 3.43 µM | [12] 2.84 µM | [15] 1.58 µM | [17] 2.82 µM | [18] 2.25 µM

CC1=C(C(=O)Nc2ccccc2)SCCO1
active: [1] 35.7 µM | [8] 71.8 µM | [13] 50 µM | [15] 41.7 µM | [17] 39.5 µM | [18] 36.5 µM
inactive: [2] | [3] | [4] | [5] | [6] | [7] | HGF (gene 3082) | [9] | [10] | [11] | [12] | [14] | [16]

Cc1cc(Cl)ccc1OCC(=O)O
active: [1] 24.9 µM
inactive: [2] | [3] | [4] | [5] | [6] | [7] | [8] | HGF (gene 3082) | [9] | [10] | [11] | [12] | [13] | [14] | [15] | [16] | [17] | [18]

CCOc1cc(Oc2ccc(C(F)(F)F)cc2Cl)ccc1[N+](=O)[O-]
inactive: [3] | [5] | [6] | [7] | [12] | [13] | [16]
active: [1] 34.8 µM | [2] 39.9 µM | [4] 50 µM | [8] 41.9 µM | [9] 50 µM | [10] 50 µM | [11] 68.8 µM | [14] 30 µM | [15] 33.8 µM | [17] 34.9 µM | [18] 21.4 µM

— PubChem BioAssay (EPA / NIEHS)
